Screening results as filed in PubChem.
BAZ2B block: qHTS Assay for Inhibitors of BAZ2B | AlphaScreen BAZ2B-H3K14Ac peptide displacement | AID 504333, 2011 | actives 4.4% (n = 360,000) | Potency, µM (highest dose often 114 µM), for inactives: at the top dose activity change, negative = inhibition, usual class: inhibitors | Bromodomain adjacent to zinc finger domain protein 2B (Homo sapiens), Q9UIF8; further: potency means the concentration at half of the fitted maximal effect; on the % scale 0 is the no-effect control and ±100 the full control effect; nearly all actives have a fitted effect of over 60% in size
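AlphaScreen displacement of biotin-H3(5-23)K14Ac peptide (50 nM final) from BAZ2B (50 nM final) in PBS pH 7.4, 0.01% Tween-20; complex preformed 30 min RT, then compounds (top 110 uM) 30 min RT, beads 20 min dark.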
CtBP-E1A inh: qHTS Assay for Inhibitors of the CtBP/E1A Interaction. CtBP / adenovirus E1A interaction (AlphaScreen). AlphaScreen GST-E1A/His-CtBP binding, 1536-well; hits give low values. activity change, % (no concentration beside the values). actives 0.49% (n = 340,000). AID 651724, 2012; in the data active means activity change below about -65%; inconclusive means mostly about -30% to -63%; further: on the % scale 0 is the no-effect control and ±100 the full control effect
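In 5 uL wells, 23 nL compound meets equimolar GST-E1A and His-CtBP (5X stock 125 nM each) for 2 h, 37 °C. Beads (5X, 50 ug/mL) then 1 h, 37 °C, dark.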
HP1b binding inh: HTS for Inhibitors of HP1-beta Chromodomain Interactions with Methylated Histone Tails; Chromobox protein homolog 1 (Homo sapiens), P83916; AlphaScreen HP1-beta / biotin-H3K9me3 peptide binding; Potency, µM (doses to about 114 µM), without a hit: top-dose activity change, negative = inhibition, hits mostly inhibitors; actives 0.56% (n = 390,000); further: potency means the concentration at half of the fitted maximal effect; nearly all actives have a fitted effect of over 70% in size
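HP1-beta protein (50 nM final) preincubated 30 min at room temperature with biotinylated H3(1-18)K9me3 peptide (50 nM) in PBS pH 7.4, 0.01% Tween-20, then compound added for 30 min. AlphaScreen streptavidin donor/nickel chelate acceptor beads (10 ug/mL final), 30 min dark, luminescence read.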
Six1-Eya2 inh: qHTS Assay for Inhibitors of the Six1/Eya2 Interaction; actives 0.56% (n = 360,000); activity change, % (concentration not given with the values); AlphaScreen GST-Six1/His-Eya2 binding, biochemical; hits give low values; in the data active means activity change below about -65%; inconclusive means mostly about -30% to -63%; further: on the % scale 0 is the no-effect control and ±100 the full control effect
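AlphaScreen with GST-Six1 and His-Eya2 (5X mix: 250 nM and 500 nM), glutathione donor and nickel acceptor beads; buffer 50 mM Tris pH 8.0, 300 mM NaCl, 1 mM TCEP; 1 h at 37 C in the dark.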
G9a block: qHTS Assay for Inhibitors of Histone Lysine Methyltransferase G9a. Histone-lysine N-methyltransferase EHMT2 (Homo sapiens), Q96KQ7. G9a H3K9 monomethylation, AlphaScreen, 2 h. Potency, µM (doses to about 102 µM), for the others: at the top dose activity, negative = inhibition, most hits filed as inhibitors. actives 8.8% (n = 350,000). AID 504332, 2011; further: potency means the concentration at half of the fitted maximal effect; on the % scale 0 is the no-effect control and ±100 the full control effect; nearly all actives have a fitted effect of over 75% in size
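G9a (20 nM) preincubated 15 min RT with compounds, then 500 nM biotinylated H3K9 peptide and 20 uM SAM added; 2 h RT reaction. Monomethyl-H3K9 product detected by AlphaScreen with anti-H3K9me1 antibody, streptavidin donor and anti-rabbit IgG acceptor beads.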
JMJD2A Tudor: qHTS Assay for Inhibitors of JMJD2A-Tudor Domain; Lysine-specific demethylase 4A (Homo sapiens), O75164; AlphaScreen JMJD2A-Tudor / H3K4me3 peptide binding; Potency, µM (highest dose often 114 µM), for the others: top-dose activity change, negative = inhibition, usual class: inhibitors; actives 4.4% (n = 390,000); AID 504339, 2011; further: potency means the concentration at half of the fitted maximal effect; on the % scale 0 is the no-effect control and ±100 the full control effect; nearly all actives have a fitted effect of over 50% in size
The depositor's hits bear a star; [ ] = remark or other dose. A selection: hits, their analogues and other compounds. The true share with any hit is near 10%. Unless noted, the call rests on the fitted dose curve; in most records, active means well fitted inhibition curve with a large enough effect; inconclusive means small, poorly fitted or top-dose-only effect; inactive means no such curve, though single readings can be large or run the other way.

Results for CCc1ccc(Nc2nnc(SCC(=O)NC(=O)CN3CCCC3=O)s2)cc1 ?
BAZ2B block: inconclusive; CtBP-E1A inh: 1.3; HP1b binding inh: -5.7%; Six1-Eya2 inh: -13.4; G9a block: 6.31µM*; JMJD2A Tudor: inconclusive

What do the screens show for `CCOCCCN1C(=O)C(O)=C(C(C)=O)C1c1cccs1` (centres undefined)?
CtBP-E1A inh: 11.3; HP1b binding inh: 12.4%; Six1-Eya2 inh: 9.1; JMJD2A Tudor: 89.1µM*

What do the screens show for `COCCSc1nnc(NS(=O)(=O)c2ccc(F)cc2)s1`?
BAZ2B block: -26.7%; CtBP-E1A inh: 4.2; HP1b binding inh: 36.4%; Six1-Eya2 inh: 1.8; G9a block: 31.6µM*; JMJD2A Tudor: -12.5%

How did CCCc1nnc(NC(=O)C2CC(=O)N(C3CCCC3)C2)s1 (centres undefined) do in these assays?
BAZ2B block: 0.8%; CtBP-E1A inh: 0.0; HP1b binding inh: -9.1%; Six1-Eya2 inh: 20.7; G9a block: 22.4µM*; JMJD2A Tudor: -11.3%

Results for CC1CCCN(C2=C(NS(=O)(=O)c3ccc(Cl)cc3)C(=O)c3ccccc3C2=O)C1 (centres undefined) ?
BAZ2B block: 5.01µM*; CtBP-E1A inh: inconclusive; HP1b binding inh: 6.31µM*; Six1-Eya2 inh: -25.8; G9a block: 2.51µM*; JMJD2A Tudor: 8.91µM*

How did O=C(O)c1ccc(Nc2cc(Cl)c3nonc3c2[N+](=O)[O-])cc1 do in these assays?
BAZ2B block: -28.5%; CtBP-E1A inh: -7.5; HP1b binding inh: 7.1%; Six1-Eya2 inh: inconclusive; G9a block: 35.5µM*; JMJD2A Tudor: -14.1%

What do the screens show for `CNc1ccc(/C=C/C(=O)c2cccc3ccccc23)cc1[N+](=O)[O-]`?
BAZ2B block: 7.08µM*; CtBP-E1A inh: 0.6; HP1b binding inh: 15.8µM*; Six1-Eya2 inh: -10.4; G9a block: 10µM*; JMJD2A Tudor: 8.91µM*

What do the screens show for `CCOC(=O)C1CCCN(Cc2ccccc2C)C1` (centres undefined)?
BAZ2B block: 70.8µM*; CtBP-E1A inh: 19.3; HP1b binding inh: inconclusive; Six1-Eya2 inh: 5.3; G9a block: 2.51µM*; JMJD2A Tudor: 5.01µM*

What do the screens show for `CN(CCO)c1ccc(C=NNc2ccc([N+](=O)[O-])cc2S(=O)(=O)Nc2ccccc2C(=O)O)cc1`?
CtBP-E1A inh: -12.9; HP1b binding inh: 44.7µM*; Six1-Eya2 inh: -9.0; JMJD2A Tudor: 44.7µM*

Results for COc1ccc(CNC(=O)C2CCN(S(=O)(=O)N3CCCCC3)CC2)c(OC)c1 ?
BAZ2B block: -3.6%[57.1 µM]; CtBP-E1A inh: 7.7; HP1b binding inh: 47.7%; Six1-Eya2 inh: 5.4; G9a block: -12.6%; JMJD2A Tudor: 4.5%

Results for Cc1ccc(NC(=O)c2ccc3c(=O)n4nc(Nc5ccccc5C)sc4nc3c2)cc1C ?
BAZ2B block: -29.2%; HP1b binding inh: 35.8%; G9a block: inconclusive; JMJD2A Tudor: -3.8%

Results for Cc1cc(C)n(CC(=O)O)n1 ?
BAZ2B block: -4.1%; CtBP-E1A inh: 0.3; HP1b binding inh: 16.4%; Six1-Eya2 inh: -10.6; G9a block: inconclusive; JMJD2A Tudor: inconclusive

How did O=C(N/C(=C/c1ccco1)C(=O)N1CCCCCC1)c1ccccc1 do in these assays?
BAZ2B block: 1.7%; CtBP-E1A inh: -16.5; HP1b binding inh: -15.2%; Six1-Eya2 inh: -3.3; G9a block: 44.7µM*; JMJD2A Tudor: -16.4%

How did CCn1c(Cn2nnc(-c3ccccc3)n2)nnc1SCC(=O)Nc1ccc(C(C)=O)cc1 do in these assays?
BAZ2B block: -4.3%; CtBP-E1A inh: 3.0; HP1b binding inh: 6.0%; Six1-Eya2 inh: -0.3; G9a block: 18.1%[12.7 µM]; JMJD2A Tudor: -16.3%

Results for C=CCOc1c(Br)cc(CNc2ccc3[nH]c(=O)[nH]c3c2)cc1OCC ?
BAZ2B block: -18.9%; CtBP-E1A inh: -13.6; HP1b binding inh: 1.0%; Six1-Eya2 inh: inconclusive; JMJD2A Tudor: -22.8%

Results for CN(C)S(=O)(=O)c1ccc(S(=O)(=O)N(CC(=O)Nc2ccccc2)CC2CCCO2)cc1 (centres undefined) ?
BAZ2B block: -5.0%; CtBP-E1A inh: -3.2; HP1b binding inh: 21.4%; Six1-Eya2 inh: 9.7; G9a block: 31.6µM*; JMJD2A Tudor: -5.3%

What do the screens show for `O=C(Nc1ccccc1)Nc1cccc2nsnc12`?
BAZ2B block: 23.9%; CtBP-E1A inh: 1.4; HP1b binding inh: 95.7%; Six1-Eya2 inh: 21.6; G9a block: 24.6%[12.7 µM]; JMJD2A Tudor: 63.9%

How did C[C@H]1CN([C@@H](C)CO)C(=O)CCCn2cc(nn2)CO[C@@H]1CN(C)C(=O)Oc1ccccc1 do in these assays?
CtBP-E1A inh: -3.4; Six1-Eya2 inh: 10.7

Results for Cc1ccc(NC(=O)COC(=O)CCC(=O)c2cccs2)cc1 ?
BAZ2B block: 4.6%; CtBP-E1A inh: 9.5; HP1b binding inh: 27.2%; Six1-Eya2 inh: -0.3; G9a block: -10.9%; JMJD2A Tudor: -0.7%

What do the screens show for `CCC(=O)Nc1cc(C)c(NC(=O)c2ccccc2OC)cn1`?
BAZ2B block: 4.1%; CtBP-E1A inh: 5.5; HP1b binding inh: 49.0%; Six1-Eya2 inh: 0.3; G9a block: 15.8%; JMJD2A Tudor: 1.9%

What do the screens show for `CCOc1ccc(-c2nonc2NC(=O)c2oc3ccc(Br)cc3c2C)cc1`?
BAZ2B block: 3.0%; HP1b binding inh: 70.0%; G9a block: 23.8%[59 µM]; JMJD2A Tudor: -7.2%

Results for CN1CCN(S(=O)(=O)c2ccc(N(C)Cc3ccc(OC(F)F)cc3)c([N+](=O)[O-])c2)CC1 ?
BAZ2B block: 50.1µM*; CtBP-E1A inh: -18.3; HP1b binding inh: inconclusive; Six1-Eya2 inh: inconclusive; G9a block: 8.9%[0.501 µM]; JMJD2A Tudor: inconclusive

How did COc1cccc(NC(=O)Cn2c(CCC(=O)O)ccc2-c2ccccc2)c1 do in these assays?
BAZ2B block: -32.1%; CtBP-E1A inh: -2.8; HP1b binding inh: 4.6%; Six1-Eya2 inh: -9.3; G9a block: -36.6%; JMJD2A Tudor: -9.7%
